# Measurements reported in the supplement of paper PMC6555819.
# System: RARb homodimer (NR concentration 270 nM)
# Assay: PBM binding z-score (relative to random genomic background probes); higher = stronger binding; sequences stand for … in GC…GCGATTGACAGCGTAGAATGAAGG
# In short: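 Ligand-free nuclear receptor dimers were applied to custom Agilent 4×180K protein-binding microarrays whose double-stranded probes carried direct-repeat seeds, single-nucleotide variants, half-site ablations and random human genomic background sequences in 34-nt variable regions. Incubation lasted 1 h. Binding z-scores were computed against the random background probes from regression-normalized fluorescence.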
row,Sequence,PBM binding z-score
1,TGGAGTAGGTTACGGGGGCATTCAGGGATGAAGA,2.94
2,CGTCCAAGGTCAGAGAGGTCAGTGTATGCCGAGT,5.2
3,CCTACTGGGCCACGAAAGGTGATTGATTCAGTGA,1.02
4,ATATGTAGGTTAGGGTCATTAAGAAAGTAGGGAA,3.33
5,ATATGTAGGTAAGGGTCATTCAGAAAGTAGGGAA,3.55
6,ATATGTAGGTTAGGGTAATTCAGAAAGTAGGGAA,1.35
7,AGTCCAAGTTCACTAGGTAACGTAAGATTCAGCT,1.95
8,TCTCGGAGGACACGAAAAGTCAGAGCTCGACATC,0.803
9,ATATGTAGGTTAGGGTTATTCAGAAAGTAGGGAA,1.72
10,CGAACTAGGTCACCAAGACAGTGAAGAGGTTGGA,3.11
11,CTATGTAAGTTAAGGGGGTCATTCAGTTTGAAAG,3.7
12,CAAACTAGGTCAAGGGGTCAAAGTCCGCTTCCCG,5.65
13,CGCACTAGGTCACCAGGACAGTGAAGAGGTTGGA,3.34
14,CGACCTAGGTCACCAGGACAGTGAAGAGGTTGGA,3.51
15,CAAACTAGGTCACGAAAGGTCAACGTCGAATGAC,6.16
16,TATACAGGATCAAAGGCCAGAGTACGAATGTCGA,0.878
17,ATATGTAGGTTCCATCCGGGTCATTCAGGCTATG,2.11
18,CGAACTAGGTCACTAGGACAGTGAAGAGGTTGGA,3.02
19,CAAACTAGGTCACCGGGAGGTCAAAGTCCGCATG,5.88
20,GCTGCTAGGTCAGGTTGGTCAACTAACGGGTACG,2.85
21,CCGAGTAGGTTACGACGGGGCATTCAGTGCGAAT,0.791
22,CCGAGTAGGTTACGAGGGGGCATTCGGTGCGAAT,2.06
